# Assay results as given in PubChem BioAssay AID463190 (Sanford-Burnham Center for Chemical Genomics, 2010).
# The campaign covered roughly 330,000 compounds. About 7,300 (2.2%) were called active. Only a selection was taken, and actives are over-represented in it overall. Unmarked numbers belong to inactive results.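 The calls were made as follows: active = inhibition of at least 40%; inactive = the rest.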
# Test: growth inhibitors of tim10-1 mutant yeast, primary screen, luminescence, uHTS (AID 463190);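 also: mutant grown at 25 °C; 0% = DMSO wells with yeast and 100% = wells holding no yeast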
# Conditions: S. cerevisiae tim10-1 ts strain growth, BacTiter-Glo, 24 h; at 20 µM; hits give high values
row,Compound,inhibition
1,O=C(CN1CCN(c2nc(-c3ccccc3)cs2)CC1)NCc1ccc2c(c1)OCO2,30.8%
2,C=CCn1c(SCc2c(C)noc2C)nc2sc3c(c2c1=O)CCC(C)C3 (stereo unspecified),-4.33%
3,C=CCC1(CC=C)CCCN1C(=O)CC1C(=O)NCCN1Cc1ccccc1OC (stereo unspecified),7.02%
4,Nc1cc(OC(=O)c2ccccc2Br)nn1S(=O)(=O)c1ccccc1,57.5% (active)
5,Cc1nc(-c2ccccc2)sc1C(=O)/C=C/N(C)C,5.62%
6,CC(c1cccnc1)N(CCN(C)C)C(=O)Nc1ccc(Cl)c(Cl)c1 (stereo unspecified),4.37%
7,CC(=O)/C(=N\Nc1ccc(Cl)cc1Cl)Sc1cccc2cccnc12,53.2% (active)
8,O=C(OCC(=O)N1CCCC1=O)c1cc(S(=O)(=O)N2CCOCC2)ccc1Cl,-17.2%
9,O=C(Nc1cc(-c2nn(CC(=O)N3CCCCC3)c(=O)c3ccccc23)ccc1N1CCOCC1)c1ccc(Cl)cc1,5.87%
10,CC(=O)O[C@H]1c2ccccc2-c2ccccc2[C@@H]1OC(C)=O,4.4%
11,Cc1cccc(C)c1NC(=O)CN(C)C(=O)CCC(=O)c1ccccc1,9.26%
12,CCOC(=O)CCCCCC(=O)Nc1ccc2c(c1)CC(=O)N([C@@H](C)CO)C[C@H](C)[C@@H](CN(C)Cc1ccccc1)O2,-5.39%
13,Cc1occc1-c1nnc(SCC(=O)NC2(C#N)CCCC2)n1C,-2.1%
14,CCCCCCC(=O)Nc1nc(C)c(-c2csc(Nc3cc(Cl)ccc3OC)n2)s1,3.74%
15,CCCOc1cccc(C(=O)NCCCNC(=O)c2cccnc2)c1,-5.09%
16,CCOC(=O)N1CCC(NC(=O)C(NS(=O)(=O)c2ccc3c(c2)CCN3C(=O)CC)C(C)C)CC1 (stereo unspecified),-1.74%
17,OCCC1CN(Cc2ccccc2-c2ccco2)CCN1Cc1ccsc1 (stereo unspecified),17.5%
18,CCCc1nc2c(c(=O)c3ccccc3n2C)c(=O)n1C1CCCCCC1,43.1% (active)
19,COc1ccc(NC(=O)c2ccccc2[N+](=O)[O-])cc1OC,15.9%
20,COc1cccc(C(=O)Nc2cc3c(cc2Br)OCCCO3)c1,40.7% (active)
21,Cc1ccc(C(=O)NCC(=O)OCC(=O)Nc2cccc(S(=O)(=O)N3CCCC3)c2)cc1C,-7%
22,CC(=NCc1ccco1)c1c(C(F)(F)F)[nH]n(-c2nc3ccccc3s2)c1=O,75.2% (active)
23,CCS(=O)(=O)N1CCC(N2CCN(c3ccccc3)CC2)CC1,4.85%
24,CCC(C)[C@@H](C(=O)N1CCNCC1)n1cc(CCCCN)nn1 (stereo partly specified),-13.3%

row,Compound,inhibition
1,C[C@@H](NC(=O)OC(C)(C)C)c1nnc(S(=O)(=O)Cc2ccccc2)o1,45.1% (active)
2,c1ccc(-c2cn3c(n2)CCc2ccc4cccnc4c2-3)cc1,42% (active)
3,CCOP(=O)(OCC)C(Nc1cccc(C)c1)c1ccc(F)cc1 (stereo unspecified),20.8%
4,COCCn1nnnc1CN1CCC(NC(=O)Nc2cccc(OC)c2)CC1,-0.459%
5,CS(=O)(=O)N(CC(=O)Nc1ccc(Cl)c(Cl)c1)C1CCCCC1,35.1%
6,O=C(O)c1cccc(S(=O)(=O)N2CC=C(c3ccccc3)CC2)c1,13.4%
7,O=C(Nc1ccncc1)Nc1ccc(F)cc1,-16.8%
8,CN(Cc1cccs1)C(=O)Cc1c[nH]c2ccccc12,14.6%
9,CC(C)c1cc(CN2CCOCC2)cc(C(C)C)c1O,-5.76%
10,CCOC(=O)c1ccc(NNC(C)=O)c([N+](=O)[O-])c1,9.84%
11,N/C(=N\OC(=O)c1ccc([N+](=O)[O-])cc1)c1ccccn1,37.6%
12,C=CCNC(=O)COC(=O)c1ccccc1C(=O)N(C)C1CCCCC1,16.1%
13,CCCC(C)C(=O)NCc1ccncc1 (stereo unspecified),27.9%
14,Cc1ccc(S(=O)(=O)NCCC(=O)NCc2ccc(Cl)cc2)cc1C,8.85%
15,COc1ccc(NC(=O)c2sc(N3CCOCC3)nc2-c2ccccc2)c(OC)c1,33.9%
16,Cn1c(CN2CCOCC2)nc2cc(NC(=O)c3ccc(Cl)cc3)ccc21,15.9%
17,COc1ccc(CCCc2nnc(SCc3nc4ccccc4c(=O)[nH]3)n2C)cc1,19.4%
18,CN(NS(=O)(=O)c1cccs1)c1ncc(C(F)(F)F)cc1Cl,15.9%
19,Cc1ccc(-c2ccc(/C=C(\C#N)C(N)=S)o2)c([N+](=O)[O-])c1,57.3% (active)
20,COC(=O)c1cc(NC(=O)CC2C(=O)NCCN2C(=O)c2ccc(F)cc2)cc(C(=O)OC)c1 (stereo unspecified),-15.9%
21,CNC(=O)/C(C#N)=C/c1c(F)cccc1Cl,55.4% (active)
22,CCN1C(=NCCc2cccnc2)N[C@@H](c2ccccc2)C(C(=O)OC)=C1C,0.495%
23,CC(=O)N1CCCc2cc(S(=O)(=O)N3CCCC(C(=O)N4CCN(c5cccc(Cl)c5)CC4)C3)ccc21 (stereo unspecified),10.1%
24,CCOc1cccc(-c2nnc(SCC(=O)NC3CC3)n2C)c1,6.04%

row,Compound,inhibition
1,CCCCNC(=O)Cn1nc(C)c(S(=O)(=O)N2CCOCC2)c1C,-10.1%
2,CCCCn1c(=S)[nH]c2ccccc2c1=O,30.4%
3,O=C(NCc1ccco1)/C(=C/c1cccc([N+](=O)[O-])c1)NC(=O)c1ccco1,15.4%
4,CCOc1cc(C)ccc1OCc1nnc(SCC(=O)Nc2cccc(C(=O)O)c2)n1-c1ccccc1,4.93%
5,COc1ccc(NC(=O)NCCN2CCN(c3ccc(C)cc3)CC2)c(Cl)c1,-2.17%
6,CSC1=N/C(=C\C=C\c2cccs2)C(=O)S1,47.1% (active)
7,CC(=O)c1ccc(Cc2ncc(C(F)(F)F)cc2Cl)s1,3.28%
8,CCCc1[nH]nc2c1C(c1ccc(OC(=O)c3ccco3)cc1)C(C#N)=C(N)O2 (stereo unspecified),8.03%
9,CCn1cc(C(=O)Nc2cc(C)ccc2C)c(=O)c2ccc(C)nc21,6.54%
10,COc1ccc(CCNC(=O)c2ccc(CS(=O)(=O)c3ccc(Br)cc3)o2)cc1OC,24.5%
11,O=S(=O)(c1ccc(F)cc1)N1CCN(C(=S)NC2CCCC2)CC1,16%
12,CCc1cccc2c(C=C(C#N)C#N)cn(CC(=O)N3CCCCC3)c12,18%
13,COc1ccccc1N1CCN(C(=O)c2cc3c(-c4ccc(Cl)cc4)nn(C)c3s2)CC1,15.4%
14,Cn1c(-c2sccc2OCc2cccc(C(F)(F)F)c2)n[nH]c1=S,43.5% (active)
15,CCS(=O)(=O)c1cc([N+](=O)[O-])c(Sc2ccccc2N)s1,7.45%
16,CCOc1ccc(NC(=O)c2ccccc2NS(C)(=O)=O)cc1,-4.15%
17,O=C(CCCN1C(=O)/C(=C/c2ccccc2)SC1=S)Nc1ccc(O)cc1,40.5% (active)
18,CN1CN(C)c2ccc([N+](=O)[O-])c3cccc1c23,9.35%
19,COC(=O)Cc1ccc(NC(=S)NCc2ccc(Cl)cc2)cc1,20.1%
20,COc1ccc(/C=C2\SC(=S)N(CCC(=O)Nc3cccc(C(=O)O)c3)C2=O)cc1OC,21.8%
21,Cc1cccc(C)c1NC(=O)CSc1nnc(-c2ccccc2)n1Cc1ccc2c(c1)OCO2,21.2%
22,CCN(Cc1ccccc1)C(=O)CCS(=O)(=O)c1ccc2c(c1)oc(=O)n2C,-13%
23,Cc1cccc(OCCNC(=S)NC(=O)c2cccnc2)c1,45.9% (active)
24,Cc1ccc(C(=O)/C=C/c2c(C)nn(-c3ccccc3)c2Cl)cc1,42.7% (active)

row,Compound,inhibition
1,N#Cc1ccc(CSc2nnc(-c3ccccn3)n2-c2ccc(Cl)cc2)cc1,40% (active)
2,CN1C(=O)c2ccc(C(=O)Nc3ccc(Br)cn3)cc2C1=O,6.17%
3,Cc1ccsc1-c1cc(C(=O)O)c2c(ccc3ccccc32)n1,-20.7%
4,COc1ccc(N2CCN(c3ccc([N+](=O)[O-])cc3Cl)CC2)cc1,-1.93%
5,O=S(=O)(NCc1ccc2c(c1)OCO2)c1cccc2nsnc12,1.8%
6,CCOC12CC(C)(C)CC(C)(CC3=C1C(=O)CC(C)(C)C3)C2 (stereo unspecified),17.6%
7,CCC(C)N(C)C1CCN(C(=S)Nc2ccc(OC)cc2)CC1 (stereo unspecified),2.23%
8,O=C(Nc1ccncc1)c1ccc(Cl)c([N+](=O)[O-])c1,-50.2%
9,Cc1ccsc1C(=O)NCCc1ccco1,-19%
10,COc1ccc(C2=NO[C@@H]3C(=O)N(Cc4ccccc4)C(=O)[C@H]23)cc1OC,14.3%
11,COc1nc(NCc2ccc(Cl)cc2)nc(OC)n1,6.89%
12,CCCCCCCCCCCCCCCC(=O)OC/C=C(C)/C=C/C=C(C)/C=C/C1=C(C)CCCC1(C)C,40.7% (active)
13,COc1ccccc1NC(=O)C1=C(C)Nc2nnnn2C1c1cccc(Br)c1 (stereo unspecified),42.4% (active)
14,CCCc1cc(=O)[nH]c(SCC(=O)Nc2sc3c(c2C#N)CCCC3)n1,6.17%
15,CC(C)NS(=O)(=O)c1ccc(OCC(=O)NC2CCCCCC2)cc1,4.48%
16,CC(=O)Nc1nc(C)c(Cc2ccccc2)c(=O)[nH]1,13.2%
17,C#CCOCCOCCOCCNc1nc(N2CCN(C(=O)[C@H](CO)n3cc([C@@H](N)C(C)C)nn3)CC2)nc(N2CCN(C(=O)[C@H](CCC(=O)O)n3cc([C@@H](N)[C@H](C)CC)nn3)CC2)n1,9.15%
18,O=Cc1ccc(OCc2cn3ccccc3n2)cc1,-8%
19,COc1ccc(NC(=O)CN(C)C(=O)c2n[nH]c3ccccc23)cc1,9.05%
20,O=c1c(Cl)c(NCc2ccc(F)cc2Cl)cnn1C12CC3CC(CC(C3)C1)C2,43.1% (active)
21,O=C(CCc1ccccc1F)N1CCN(c2ccccc2)CC1,6.47%
22,Cn1sc(=O)c2cc(S(=O)(=O)NC3CC3)ccc21,22.8%
23,CC(C)(C)NC(=O)NC(=O)COC(=O)C1(C)CC1(Cl)Cl (stereo unspecified),21.3%
24,COc1c(C(=O)N2CCCC2)ccc2ccccc12,6%
